According to PubChem BioAssay (NCI):
About 79,000 compounds went through this panel and 15% of them were active in at least one assay; those are over-represented in the sample as a whole. The source made the active and inactive calls. Cut-off read from the data, not from the text of the source: active = growth inhibition above about 70%; inactive = the rest.

Assay: NCI Yeast Anticancer Drug Screen. Data for the rad52 strain (AID 147);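 note: 0% = growth of vehicle-treated control cultures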
Settings: S. cerevisiae rad52 mutant growth inhibition; at 100.0 µM; hits give high values
How it was run: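 Vehicle-treated cultures served as the reference for growth inhibition of compound-exposed yeast bearing a DNA repair mutation.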

Structure (SMILES)	growth inhibition
CCC/C(Cl)=N\OC(=O)Nc1cccc(C(F)(F)F)c1	21% (inactive)
[O-][n+]1c2ccc(O)cc2nc2ccc(Cl)cc21	75% (active)
Clc1ccccc1C1OC1c1ccccc1Cl (centres undefined)	-32% (inactive)
c1ccc2c(c1)c1ncccc1c1nccnc21	72% (active)
CC(=O)Nc1ccc2c(c1)C(=Nc1ccc(C(=O)O)cc1)c1ccccc1-2	96% (active)
COc1ccc(OC)c2cc3ccccc3cc12	17% (inactive)
COc1cc(C2c3cc4c(cc3OC(NNc3ccccc3)C2C)OCO4)cc(OC)c1OC (centres undefined)	75% (active)
O=C1c2cc([N+](=O)[O-])ccc2-c2cccc(F)c21	87% (active)
CCCCCCCCCCCC(=O)N(C)C	98% (active)
CCCCCCCCCCCC1=C(O)C(=O)C=C(O)C1=O	94% (active)
Cc1ccc(CSC(N)=Nc2ccccc2)cc1C	30% (inactive)
CCCCCCCCCCC1CCC(=O)O1 (centres undefined)	99% (active)
O=[N+]([O-])c1cc(CCl)ccc1CCl	97% (active)
Nc1ccc2c(c1)C(=O)c1cccc(N)c1C2=O	92% (active)
CCCCCCCCCCNC(=O)OCC	98% (active)
CC1=C(C)Cc2c(O)ccc(O)c2C1	61% (inactive)
COc1ccc2c(c1)C(=O)c1ccccc1C2	34% (inactive)
CCC(=O)OCCn1c2nc(=O)[nH]c(=O)c-2nc2cc(C)c(C)cc21	0% (inactive)
O=C(OCCN1CCCCCC1)C(c1ccsc1)C1CCCCC1 (centres undefined)	50% (inactive)
Oc1c(Br)cc(Br)cc1C1CCCCC1	98% (active)

Structure (SMILES)	growth inhibition
CC1(C)[C@@H]2CC[C@]1(C)[C@H](OC(=O)CSC#N)C2	95% (active)
S=C(N/N=C(/c1ccccc1)c1ccccn1)N1CCCCCC1	41% (inactive)
Cc1ccc2[nH]c3c(C)c4cc[n+](C)cc4c(C)c3c2c1	97% (active)
CNC(=O)OCc1c(COC(=O)NC)c(-c2ccc(-c3ccccc3)cc2)n(C)c1C	68% (inactive)
COc1ccccc1/C=C1\Sc2scc(-c3cccc([N+](=O)[O-])c3)[n+]2C1=O	93% (active)
O=[N+]([O-])c1ccc2c(c1)C(N1CCN(CCO)CC1)Cc1ccc(F)cc1S2 (centres undefined)	18% (inactive)
Cc1ccc(CCC2=CCCc3c2ccc2ccccc32)cc1	0% (inactive)
O=[N+]([O-])c1cccc2nccc(NCCCO)c12	70% (active)
Cc1ccc(-n2cc(-c3ccc(Cl)cc3)c(C#N)c2N)cc1	23% (inactive)
Cc1ccc(S/N=C\c2ccccc2O)cc1	8% (inactive)
O=C(O)C1OC1(c1cccc(Cl)c1)c1ccccc1Cl (centres undefined)	91% (active)
NC(=S)N/N=C\c1nccc2ccccc12	99% (active)
Clc1cccc(C(Nc2nncs2)Nc2nncs2)c1Cl	70% (active)
O=C(OCC=C1CCCC1)c1cc([N+](=O)[O-])cc([N+](=O)[O-])c1	96% (active)
O=C(Nc1ccccc1)C(=O)C(C(=O)c1ccccc1)C(c1ccccc1)c1ccccc1 (centres undefined)	36% (inactive)
N#CN1C2CCC1CC(=O)C2	-21% (inactive)
COc1ccccc1C(=O)OCC1CCCN2CCCCC12 (centres undefined)	97% (active)
CCNc1nnc(CSc2nc(-c3ccccc3)c(-c3ccccc3)[nH]2)s1	80% (active)
O=C1c2ccccc2-c2n[nH]c3cccc1c23	78% (active)
